Data from PubChem BioAssay.
Calls of active or inactive are those of the source.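 How the source made its calls, unless noted: active means inhibition at or above 50% at 10 µM; inactive means inhibition below 50%.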

Tests used:
[1] = inhibitors of TNFa-induced NFkB p65 translocation, primary screen, imaging, HUVEC, MLSMR starter and 10KST1 sets (AID 438;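 active means inhibition above 20% together with a positive visual image hit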;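 further: compound added about 3h40 before a 20 min TNFalpha stimulation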;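 on inhibition: signal is the nuclear over cytoplasmic p65 intensity ratio per well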); conditions: HUVEC TNFa-induced p65 nuclear translocation; cell count: measured here: nuclei count (cytotoxicity indicator), at 2.08 µM; inhibition: at 2 µM, stronger effect = higher value, 0% TNFa-plus-vehicle, 100% no-TNFa wells
[2] = reduction of polyQ htt aggregates in cells – imaging, exon1htt(103Q)mCFP cells, high-content imaging, primary screen (AID 483;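 active means visual image review flags a hit and inhibition of aggregation exceeds 20%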;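 further: compound exposure lasted 3 days before fixation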;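 on nuclei count: percent of the per-plate median nuclei count of sample wells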); conditions: exon1htt(103Q)mCFP cell line, aggregate imaging, at 2 µM; inhibition of aggregation: stronger effect = higher value; nuclei count: measured here: cell count, toxicity
[3] = endothelial E-selectin expression blockers – imaging, HUVEC, immunofluorescence, MLSMR starter and 10KST1 sets, primary screen (AID 487;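 active means visually confirmed hit in the image check and inhibition above 20%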;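 on inhibition: signal is fraction of cell area covered by stained E-selectin grains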;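 on nuclei count: 100% = median nuclei count of all wells on the same plate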); conditions: HUVEC TNFalpha-induced E-selectin immunofluorescence imaging, at 2 µM; inhibition: stronger effect = higher value; nuclei count: measured here: cell number, toxicity
[4] = target: Voltage-gated potassium channel subunit beta-2 (Rattus norvegicus) (UniProt P62483); test: inhibitors of rat Kvbeta2 reductase activity – biochemical, NADPH fluorescence, primary screen (AID 622;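 active means fluorescence slope higher than the sample average by over 3 SD, cut at about -0.22 in these data, passing the limit was not always enough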;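 further: slope of raw intensity against log time taken from 70 to 1610 s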); conditions: recombinant KvBeta, 4-cyanobenzaldehyde reduction, at 10 µM, stronger effect = higher value
Sequence of Voltage-gated potassium channel subunit beta-2 (Rattus norvegicus) (P62483 whole entry, looked up): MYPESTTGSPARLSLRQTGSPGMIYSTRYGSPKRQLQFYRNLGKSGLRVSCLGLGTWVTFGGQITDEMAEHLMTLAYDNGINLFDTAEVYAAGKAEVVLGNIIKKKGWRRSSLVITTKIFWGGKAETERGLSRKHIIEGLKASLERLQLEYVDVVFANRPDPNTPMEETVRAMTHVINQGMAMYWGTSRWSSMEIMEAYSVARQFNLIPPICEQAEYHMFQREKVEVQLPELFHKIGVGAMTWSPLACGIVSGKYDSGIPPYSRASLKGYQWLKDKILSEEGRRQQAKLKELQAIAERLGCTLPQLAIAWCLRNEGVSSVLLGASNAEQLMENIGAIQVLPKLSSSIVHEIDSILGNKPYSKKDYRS

[5] = target: Voltage-gated potassium channel subunit beta-2 (Rattus norvegicus) (UniProt P62483); test: enhancers of rat Kvbeta2 NADPH turnover – biochemical, NADPH fluorescence, primary screen (AID 623;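 active means NADPH fluorescence slope more negative than the mean of all samples by about 3 SD, 99.7% confidence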;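 further: fluorescence intensity change per second fitted from 20 to 320 s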); conditions: Recombinant KvBeta, NADPH fluorescence decrease slope, 10 min; at 10 µM; stronger effect = lower value
[6] = target: Alpha-2C adrenergic receptor (Homo sapiens) (UniProt P18825); test: compounds altering alpha2C-coupled GIRK flux – cell-based, HEK293 alpha2C/GIRK1/2, thallium flux, primary screen (AID 624;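 active means fluorescence slope after compound addition differing from the mean of all screened samples at 99.7% confidence, in either direction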;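 further: slope of fluorescence ratio to pre-addition baseline per second over 15 to 24 s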); conditions: thallium flux BTC fluorescence, at 10 µM, actives lie on both sides
Sequence of Alpha-2C adrenergic receptor (Homo sapiens) (P18825 whole entry, looked up): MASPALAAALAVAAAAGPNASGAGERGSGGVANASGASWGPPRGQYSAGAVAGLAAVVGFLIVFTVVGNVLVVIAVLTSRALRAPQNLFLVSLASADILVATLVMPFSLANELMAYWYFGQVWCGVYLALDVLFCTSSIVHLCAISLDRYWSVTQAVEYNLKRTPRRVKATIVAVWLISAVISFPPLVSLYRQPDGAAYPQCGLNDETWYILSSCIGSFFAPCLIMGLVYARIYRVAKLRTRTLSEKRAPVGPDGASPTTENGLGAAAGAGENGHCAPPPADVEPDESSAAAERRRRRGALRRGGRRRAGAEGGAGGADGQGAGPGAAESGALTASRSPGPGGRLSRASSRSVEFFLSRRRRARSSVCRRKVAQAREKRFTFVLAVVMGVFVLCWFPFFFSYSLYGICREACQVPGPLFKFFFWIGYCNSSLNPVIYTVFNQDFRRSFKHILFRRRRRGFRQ

[7] = blockers of RIG-like receptor reporter activation – cell-based, Sendai virus stimulus, luciferase, 10K MLSCN set, TLR/RLR signaling modifier project, primary screen (AID 602276); conditions: HEK293 RL24 IRF3 luciferase reporter, at 10 µM, stronger effect = higher value;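 further: firefly luciferase from ISG56 promoter only with Renilla not read in this screen; 0% = Sendai virus plus DMSO and 100% = medium plus DMSO without virus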
[8] = TLR3 IRF3 reporter activation blockers – cell-based, poly I:C stimulus, luciferase, 10K MLSCN set, primary screen (AID 602277;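 active means inhibition of the reporter signal at or above 50%; inactive means inhibition below 50%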); conditions: HEK293-TLR3 RL24 IRF3 luciferase reporter, at 10 µM, stronger effect = higher value

Row | SMILES | cell count [1] | inhibition [1] | inhibition of aggregation [2] | nuclei count [2] | inhibition [3] | nuclei count [3] | fluorescence slope [4] | NADPH fluorescence slope [5] | slope [6] | inhibition [7] | inhibition [8]
1 | Nc1c(N2CCCCC2)c(=O)[nH]c(=O)n1-c1ccccc1 | 751 | 2.4% (inactive) | 3% (inactive) | 106% | -0.1% (inactive) | 109% | -0.456 (inactive) | 4.1e-05 (inactive) | 0.00376 (inactive) | -4.05% (inactive) | -5.22% (inactive)
2 | Cc1cc(C(=O)Nc2nnc(C(F)(F)F)s2)no1 | 342 | -4.7% (inactive) | -8% (inactive) | 98% | -25.5% (inactive) | 106% | -0.447 (inactive) | 1.8e-05 (inactive) | 0.00633 (inactive) | -1.51% (inactive) | -19.4% (inactive)
3 | Cc1cc(C(=O)CSc2nc3ccccc3n2CCC#N)c(C)n1Cc1cccs1 | 440 | 10.6% (inactive) | -70.3% (inactive) | 102% | -412% (inactive) | 158% | -0.32 (inactive) | -4.6e-05 (inactive) | 0.00574 (inactive) | 20.7% (inactive) | -7.47% (inactive)
4 | COc1ccc2c(c1)C1(Nc3ccccc3-c3nc4ccccc4n31)C(=O)N2 (stereo not drawn) | 240 | 5.7% (inactive) | 11.7% (inactive) | 78% | 13.2% (inactive) | 110% | -0.493 (inactive) | -4.6e-05 (inactive) | 0.00486 (inactive) | 17.4% (inactive) | 36.3% (inactive)
5 | CC(=O)Nc1ccc(NC(=O)c2cc(C)nn2-c2ccccc2)cc1 | 687 | -6.1% (inactive) | -15.3% (inactive) | 112% | -36.4% (inactive) | 129% | -0.539 (inactive) | -1.7e-06 (inactive) | 0.00394 (inactive) | -3.81% (inactive) | 0.294% (inactive)
6 | CN(C)S(=O)(=O)N1CCN(c2cccc(Cl)c2)CC1 | 411 | -0.2% (inactive) | 16.9% (inactive) | 87.3% | -14.6% (inactive) | 99.2% | -0.514 (inactive) | 7.3e-06 (inactive) | 0.00363 (inactive) | 10.3% (inactive) | 20.7% (inactive)
7 | CCCCSc1nc(CCC)cc(=O)[nH]1 | 383 | -0.3% (inactive) | -4% (inactive) | 98.2% | 3.8% (inactive) | 116% | -0.34 (inactive) | 5.5e-06 (inactive) | 0.00636 (inactive) | 5.02% (inactive) | 2.79% (inactive)
8 | CN1CC(=O)N(CC(=O)NCCc2ccc(F)cc2)c2ccccc2C1=O | 214 | 21% (inactive) | 16.8% (inactive) | 110% | -1.2% (inactive) | 90.4% | -0.602 (inactive) | -2.2e-05 (inactive) | 0.0102 (inactive) | 10.8% (inactive) | 9.93% (inactive)
9 | CC(C)COc1ccc(-c2nnn(CC(=O)N3CCCC3)n2)cc1 | 473 | -5.5% (inactive) | -13.3% (inactive) | 106% | 19.6% (inactive) | 109% | -0.564 (inactive) | -5.5e-05 (inactive) | 0.00381 (inactive) | -2.78% (inactive) | -17.8% (inactive)
10 | CCN1CCN(c2nc3c(c(=O)n(C)c(=O)n3C)n2CCSc2ncccn2)CC1 | 295 | -0.5% (inactive) | -7.5% (inactive) | 97.8% | -130% (inactive) | 116% | -0.506 (inactive) | -9.3e-06 (inactive) | 0.00522 (inactive) | 0.292% (inactive) | 13% (inactive)
11 | Cc1c(C#N)c(N)c(C(=O)c2ccccc2)n1Cc1ccccc1 | 375 | 0% (inactive) | 15.4% (inactive) | 100% | -38% (inactive) | 117% | -0.512 (inactive) | -1.4e-05 (inactive) | 0.0107 (inactive) | -20.6% (inactive) | 0.155% (inactive)
12 | COc1ccc(-n2c(COc3cccc(C)c3)nnc2SCC(=O)NCc2ccco2)cc1 | 707 | -6.3% (inactive) | 5.1% (inactive) | 100% | -54.8% (inactive) | 100% | -0.596 (inactive) | -6.6e-05 (inactive) | 0.00613 (inactive) | -3.09% (inactive) | 10.9% (inactive)
13 | CCCC1CCC(C(=O)Nn2cnc3ccccc3c2=O)CC1 (stereo not drawn) | 271 | 3.9% (inactive) | 17.1% (inactive) | 86.9% | 33.8% (inactive) | 77.6% | -0.478 (inactive) | 2.4e-05 (inactive) | 0.00566 (inactive) | 6.74% (inactive) | 21.4% (inactive)
14 | Cn1c(SCC(=O)c2ccc(-c3ccccc3)cc2)nnc1-c1ccco1 | 248 | 4.3% (inactive) | 5.3% (inactive) | 67.6% | -7.1% (inactive) | 118% | -0.516 (inactive) | -5.4e-05 (inactive) | 0.0027 (inactive) | 3.76% (inactive) | 1.41% (inactive)
15 | O=C(c1cccnc1NCc1ccccc1)N1CCOCC1 | 616 | -26.5% (inactive) | 5.4% (inactive) | 114% | -53.4% (inactive) | 116% | -0.613 (inactive) | 2e-05 (inactive) | 0.00541 (inactive) | -13.7% (inactive) | -5.42% (inactive)
16 | CCOc1ccc(C2CC(c3ccccc3C)n3nc(N)nc3N2)cc1 (stereo not drawn) | 515 | 5% (inactive) | 30.8% (inactive) | 91.1% | -43.7% (inactive) | 90.1% | -0.586 (inactive) | 1.8e-05 (inactive) | 0.00699 (inactive) | 10.4% (inactive) | 25% (inactive)
17 | Cn1c(=O)[nH]c(=O)c2c1nc(N1CCc3ccccc3C1)n2CCSc1nc2ccccc2s1 | 404 | 4.7% (inactive) | 4.4% (inactive) | 105% | -34.8% (inactive) | 118% | -0.502 (inactive) | -4.2e-05 (inactive) | 0.00385 (inactive) | 19.3% (inactive) | 23% (inactive)
18 | O=C1CCCCCC1C1(O)C(=O)Nc2ccccc21 (stereo not drawn) | 349 | 10% (inactive) | -6% (inactive) | 101% | -26.3% (inactive) | 116% | -0.424 (inactive) | 4e-05 (inactive) | 0.00358 (inactive) | 9.01% (inactive) | 29% (inactive)
19 | O=C(OCc1nnc(-c2ccccc2)o1)c1ccc2ccccc2n1 | 457 | -3.1% (inactive) | -11.6% (inactive) | 95.8% | -165% (inactive) | 106% | -0.565 (inactive) | 7e-05 (inactive) | 0.00433 (inactive) | -29.8% (inactive) | -34.4% (inactive)
20 | COC(=O)c1ccc(C(=O)OC)c(NC(=O)Nc2ccc3c(c2)OCO3)c1 | 279 | -7.1% (inactive) | 2.1% (inactive) | 94.2% | -15.8% (inactive) | 95.1% | -0.417 (inactive) | 7.6e-06 (inactive) | 0.00311 (inactive) | -24.9% (inactive) | -44.2% (inactive)
21 | COc1ccc(CC(=O)OCn2nnc3ccccc3c2=O)cc1 | 423 | -7% (inactive) | -25.9% (inactive) | 120% | -7.5% (inactive) | 115% | -0.416 (inactive) | -4.2e-05 (inactive) | 0.00601 (inactive) | 12% (inactive) | 16.4% (inactive)
22 | Cc1ccnc(N2CCN(C(=O)CSc3nc4ccccc4nc3N3CCCCC3)CC2)c1 | 451 | -9.8% (inactive) | -14.3% (inactive) | 113% | -13.7% (inactive) | 100% | -0.333 (inactive) | 9.1e-07 (inactive) | 0.00385 (inactive) | 9.18% (inactive) | 4.58% (inactive)
23 | COc1ccccc1C(=O)N1CCN(CCc2ccccc2)CC1 | 341 | 3.2% (inactive) | -5.8% (inactive) | 100% | 6% (inactive) | 104% | -0.385 (inactive) | 1.9e-05 (inactive) | 0.00331 (inactive) | 8.51% (inactive) | 0.325% (inactive)
24 | CCOC(=O)c1c(NC(=O)OC)sc2c1CCC2 | 496 | -0.5% (inactive) | 9.3% (inactive) | 82.8% | -35.7% (inactive) | 125% | -0.535 (inactive) | -1.5e-05 (inactive) | 0.00667 (inactive) | 7.95% (inactive) | 15.6% (inactive)
25 | CC1(C)CC(=O)CC(C)(C)N1OC(=O)c1ccccn1 | 362 | 1% (inactive) | -6.4% (inactive) | 97.7% | -4.9% (inactive) | 102% | -0.495 (inactive) | 2e-05 (inactive) | 0.00619 (inactive) | -2.81% (inactive) | 25.3% (inactive)
26 | COc1cc(OC)c(OC)cc1CN(C)CCc1ccccn1 | 756 | -17% (inactive) | -20.8% (inactive) | 115% | -114% (inactive) | 109% | -0.356 (inactive) | -7.4e-05 (inactive) | 0.00545 (inactive) | 13.6% (inactive) | 37.3% (inactive)
27 | Cn1nnnc1SCSc1nnnn1C | 626 | -16.6% (inactive) | 4.1% (inactive) | 56.1% | -58% (inactive) | 93.3% | -0.585 (inactive) | -4.7e-05 (inactive) | 0.00536 (inactive) | 0.0465% (inactive) | -3.07% (inactive)
28 | Cc1cc(=O)oc2cc(OCC(=O)OCC(=O)N3CCc4ccccc43)ccc12 | 358 | 4.7% (inactive) | -5% (inactive) | 88.9% | -44.9% (inactive) | 103% | -0.331 (inactive) | -5.7e-05 (inactive) | 0.00553 (inactive) | 11% (inactive) | 16.2% (inactive)
